# Values joined by “and” are separate entries in the source; they are usually repeats but may differ in a detail not shown here. Equal values may be shown once. The panel holds about 83,000 compounds, 20% with a hit somewhere; the sample as a whole holds those more often.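 Assay: single dose, 48 h. Readout: percent growth (0 = no net growth; negative = cell death). Active: <10.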 Active and inactive are the calls of the source.
# Test system: SW-620 colon
# Assay: NCI-60 one-dose screen, 48 h (100 = growth as untreated, 0 = no growth, -100 = all killed)
# Settings: 10 µM unless noted
# Method: Growth inhibition of the SW-620 human tumor cell line is measured as a screen for anti-cancer activity. Cells are grown in 96 well plates and exposed to the test compound for 48 hours. Compounds are tested at a single concentration, which is 10^-5 M for most compounds. The reported endpoint is percent growth (GI% or GIPRCNT), where numbers from 0 - 100% represent growth inhibition, and numbers from -100% - 0 represent cell death. For example, a value of 40 represents 60% growth inhibition. A value of 0 means no net growth occurred over the course of the experiment. A value of -40 indicates 40% of cells at the beginning of the experiment died by the end of the experiment. A value of -100 means all cells are dead at the end of the experiment.
# NCI-60 Human Tumor Cell Lines Screen was performed using the standard one-dose NCI protocol, which is described in more detail at https://dtp.cancer.gov/discovery_development/nci-60/default.htm.
# Compounds with GIPRCNT values below 10 were considered active. Activity score was based on GIPRCNT using the following formula: […]
# Score is 0 for GIPRCNT values of 100 or above, 50 for GIPRCNT values of 0, and 100 for GIPRCNT values of -100.
row,Structure (SMILES),growth
1,COc1ccc2c(O)c(/C=C3\N=Nc4nc(C)ccc43)oc2c1CC1CCNCC1,38.9% (inactive)
2,CC(C)=CCc1cc(O)c(O)c2oc3cc(O)cc(O)c3c(=O)c12,61.9% (inactive)
3,Nc1[nH]nc(Nc2ccccc2)c1-c1nc2ccccc2s1,15.5% (inactive)
4,COC1/C=C/OC2(C)Oc3c(C)c(O)c4c(O)c(c(C=NOC(c5ccccc5)c5ccccc5)c(O)c4c3C2=O)NC(=O)/C(C)=C/C=C/C(C)C(O)C(C)C(O)C(C)C(OC(C)=O)C1C (stereo not given),18.3% (inactive)
5,CCCCCCCCCCCCCCCC[N+](C)(C)CCN(Cc1ccc(OC)cc1)c1ncccn1,-86% (active) and 76.9% (inactive)
6,O=S(=O)(Nc1cc(Sc2cccc3cccnc23)c(O)c2ccccc12)c1ccc(F)cc1,-69.3% (active)
7,Cc1ccc(Nc2nc(-c3cc(O)c(C)c(C)c3O)cs2)cc1,111% (inactive)
8,Fc1ccc(NC(c2ccc(F)cc2)C2CCN(CCCCc3ccccc3)CC2)cc1 (stereo not given),12.7% (inactive)
9,N#Cc1ccccc1-c1ccc(Cn2c(-c3cscn3)nc3c(Cl)cccc32)cc1,87.6% (inactive)
10,CCOc1nc(-c2ccccc2)cc2c(O)c(C(=O)N/N=C/c3ccc(N(C)C)cc3)[nH]c(=O)c12,97.8% (inactive)
11,Cc1ccc(-c2nc3nc(-c4ccccc4)nc(N4CCCNCC4)c3o2)cc1,-57.5% (active)
12,CC1=CC(C)(C)NC(=S)N1c1ccc(Cl)cc1,100% (inactive) and 115% (inactive)
13,COc1ccc(C(CC(=O)c2ccc3c(c2)OCO3)C(=O)O)cc1OC (stereo not given),100% (inactive) and 108% (inactive)
14,O=C1OCC2=C1C(c1cccc(C(F)(F)F)c1)c1cc3c(cc1N2CCO)CCC3 (stereo not given),24% (inactive)
15,CN(C)c1ccc2nc3ccc(=O)cc-3sc2c1,31.9% (inactive) and 47.4% (inactive)
16,COC(=O)c1[nH]nc(OC)c1C1(C(C#N)c2nc3ccccc3s2)CCCc2ccccc21 (stereo not given),104% (inactive)
17,COCCn1cc(-c2csc(-c3cn(C)c4ccc(F)cc34)n2)c2cccnc21,37.6% (inactive)
18,CC(C)(C)c1cc(C(C)(C)c2ccccc2)cc(Cc2cc(C(C)(C)c3ccccc3)cc(C(C)(C)C)c2O)c1O,104% (inactive)
19,O=Nc1ccc(NO)c2ccccc12,86% (inactive) and 52.3% (inactive)
20,OCCN1CCN(CC/C=C2\c3ccccc3Sc3ccc(Cl)cc32)CC1,-75.2% (active) and 0.592% (active)

row,Structure (SMILES),growth
1,CCOC(=O)c1cnn(CC(O)CC)c1NC(=O)NCc1ccccc1C(F)(F)F (stereo not given),108% (inactive)
2,CCOC(=O)c1c(-c2ccc(OC)cc2)c(C#N)c2c(C#N)c(N)nn2c1N,26.9% (inactive)
3,O=C1CCCCN1CCCCC#Cc1cccc(C#Cc2cccnc2)c1,101% (inactive)
4,Nc1nc(Nc2cccnc2)sc1C(=O)c1ccccc1F,34.5% (inactive)
5,CCOC(=O)CC1CSC(c2cccc(Cl)c2)=N1 (stereo not given),108% (inactive)
6,COc1ccc(-c2ccc(-c3ccc(C(=N)N)cn3)o2)cc1Cl,-50.3% (active)
7,COc1ccc(-c2csc(NC(=O)CN3CCN(CCO)CC3)n2)cc1NS(=O)(=O)c1cccc2c(N(C)C)cccc12,84.1% (inactive)
8,O=C(NCc1cccnc1)/C(=C\c1ccc(Br)cc1)S(=O)(=O)c1ccccc1,-74% (active)
9,COC(=O)[C@H]1Cc2c([nH]c3ccccc23)[C@@H](c2cccs2)N1,100% (inactive)
10,Cc1cc2nc(C(Cl)Cl)nc(-c3ccc(Cl)cc3)n2n1,-36.6% (active)
11,CN(C)C(=O)c1cc2cnc(Nc3ccc(-c4csc5c(=S)cc(N6CCOCC6)oc45)cc3)nc2n1C1CCCC1,4.89% (active)
12,CCCO/N=C/c1ccccn1,102% (inactive) and 110% (inactive)
13,COc1cc(CO)cc2cc3ccccc3nc12,102% (inactive)
14,CC[C@]12CN3CCc4c([nH]c5ccccc45)[C@@](C(=O)OC)(c4cc5c(cc4OC)N(C)[C@H]4[C@@](O)(C(=O)OC)[C@H](OC(C)=O)[C@]6(CC)C=CCN7CC[C@]54[C@@H]76)CC(C3)[C@H]1O2 (stereo not given in full),17.1% (inactive)
15,CCN(CC)CCOc1ccc(/C(=C(\Cl)c2ccccc2)c2ccccc2)cc1,-55% (active)
16,N=C(N)SCc1c2ccccc2c(CSC(=N)N)c2ccccc12,43.1% (inactive)
17,Cc1ccc(S(=O)(=O)Nc2cc(Sc3ccccc3)c(O)c3ccccc23)cc1,108% (inactive)
18,O=C(N=Nc1c(O)[nH]c2ccccc12)Nc1ccc(Br)cc1,91.6% (inactive)
19,N#Cc1ccccc1OCC(=O)Nc1nc2c(s1)COc1ccccc1-2,103% (inactive)
20,COc1cc(-c2nn(-c3cccc(NC(=O)CCN4CCN(C)CC4)c3)cc2-c2ccncc2)ccc1Cl,26.8% (inactive)

# From PubChem BioAssay (NCI)
